Measured values reported in PMC12820563, “FoxP3 forms a head-to-head dimer in vivo and stabilizes its multimerization on adjacent microsatellites”.
The full ranking holds about 16,000 sequences; the median of “rpm ratio (pull-down/input)” is about 0.5, and the highest 2% start at about 5.5. This is one part of a sample in which the highest values are shown more often than they occur.

molecular target: T1, MBP-FoxP3dN (Mus musculus, UniProt Q99JB6 188-423); test: PD-seq (MBP pull-down with sequencing); 20 mM Tris-HCl pH 7.5, 100 mM NaCl, 1.5 mM MgCl2, 0.4 uM protein, 0.1 uM dsDNA library, 30 min, room temperature, amylose pull-down; high values mean tight binding; settings: protein: recombinant; tags: His6-MBP; chain copies: 2; dsDNA, one strand shown
T1 sequence: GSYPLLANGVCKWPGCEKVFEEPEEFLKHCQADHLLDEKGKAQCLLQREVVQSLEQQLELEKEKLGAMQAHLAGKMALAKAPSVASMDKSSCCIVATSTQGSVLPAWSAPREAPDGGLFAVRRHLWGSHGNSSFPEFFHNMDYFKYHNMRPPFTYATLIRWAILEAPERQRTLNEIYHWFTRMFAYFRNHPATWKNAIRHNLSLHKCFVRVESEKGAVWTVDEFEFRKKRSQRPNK
Outline: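 Protein and DNA were mixed at 0.4 µM and 0.1 µM and held for 30 min at room temperature in Tris pH 7.5 buffer with NaCl and MgCl2; the protein was a His6-MBP-tagged, N-terminally truncated mouse FoxP3 or FoxP1 fragment from E. coli, and the DNA a Klenow-filled double-stranded degenerate library. Amylose resin captured the complexes, which were washed three times. Binding is read as reads-per-million enrichment of pull-down versus input after Illumina sequencing, with replicates pooled.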

Point of comparison: “GATGATTGTTCTCCCAGCTGATGAATTAGCTAAGTCGAGTAAACAAATTTTCCTAATCTTTCTGTTCAAGCGCCATCTAC”, binding signal 0.231 RPM ratio (pull-down/input). Against it:
- GATGATTGTTCTCCCAGCTGATGAATTAAAGCTGTCGAGTAAACAAATTTTCCTAATCTTTCTGTTCAAGCGCCATCTAC — higher, 0.47 RPM ratio (pull-down/input)
- GATGATTGTTCTCCCAGCTGATGAATTCTTTCCCTCGAGTAAACAAATTTTCCTAATCTTTCTGTTCAAGCGCCATCTAC — lower, 0.206 RPM ratio (pull-down/input)
- GATGATTGTTCTCCCAGCTGATGAATTAGTAGGGTCGAGTAAACAAATTTTCCTAATCTTTCTGTTCAAGCGCCATCTAC — higher, 1.4 RPM ratio (pull-down/input)
- GATGATTGTTCTCCCAGCTGATGAATTTGCCAACTCGAGTAAACAAATTTTCCTAATCTTTCTGTTCAAGCGCCATCTAC — higher, 0.47 RPM ratio (pull-down/input)
- GATGATTGTTCTCCCAGCTGATGAATTCTACAACTCGAGTAAACAAATTTTCCTAATCTTTCTGTTCAAGCGCCATCTAC — higher, 0.303 RPM ratio (pull-down/input)
- GATGATTGTTCTCCCAGCTGATGAATTCAACAACTCGAGTAAACAAATTTTCCTAATCTTTCTGTTCAAGCGCCATCTAC — higher, 0.576 RPM ratio (pull-down/input)
- GATGATTGTTCTCCCAGCTGATGAATTGTGCAACTCGAGTAAACAAATTTTCCTAATCTTTCTGTTCAAGCGCCATCTAC — higher, 6.92 RPM ratio (pull-down/input)
- GATGATTGTTCTCCCAGCTGATGAATTGTTCAACTCGAGTAAACAAATTTTCCTAATCTTTCTGTTCAAGCGCCATCTAC — higher, 0.485 RPM ratio (pull-down/input)
- GATGATTGTTCTCCCAGCTGATGAATTCAGCAACTCGAGTAAACAAATTTTCCTAATCTTTCTGTTCAAGCGCCATCTAC — higher, 4.78 RPM ratio (pull-down/input)
- GATGATTGTTCTCCCAGCTGATGAATTGCAACTCTCGAGTAAACAAATTTTCCTAATCTTTCTGTTCAAGCGCCATCTAC — higher, 2.79 RPM ratio (pull-down/input)
- GATGATTGTTCTCCCAGCTGATGAATTCTGCAACTCGAGTAAACAAATTTTCCTAATCTTTCTGTTCAAGCGCCATCTAC — higher, 5.96 RPM ratio (pull-down/input)
- GATGATTGTTCTCCCAGCTGATGAATTTTGCAACTCGAGTAAACAAATTTTCCTAATCTTTCTGTTCAAGCGCCATCTAC — higher, 6.24 RPM ratio (pull-down/input)
- GATGATTGTTCTCCCAGCTGATGAATTCCGCAACTCGAGTAAACAAATTTTCCTAATCTTTCTGTTCAAGCGCCATCTAC — higher, 6.11 RPM ratio (pull-down/input)
- GATGATTGTTCTCCCAGCTGATGAATTCCGCAAATCGAGTAAACAAATTTTCCTAATCTTTCTGTTCAAGCGCCATCTAC — higher, 0.692 RPM ratio (pull-down/input)
- GATGATTGTTCTCCCAGCTGATGAATTTGCAAACTCGAGTAAACAAATTTTCCTAATCTTTCTGTTCAAGCGCCATCTAC — higher, 0.673 RPM ratio (pull-down/input)
- GATGATTGTTCTCCCAGCTGATGAATTATCAAACTCGAGTAAACAAATTTTCCTAATCTTTCTGTTCAAGCGCCATCTAC — higher, 0.363 RPM ratio (pull-down/input)
- GATGATTGTTCTCCCAGCTGATGAATTGCCCTCCTCGAGTAAACAAATTTTCCTAATCTTTCTGTTCAAGCGCCATCTAC — higher, 0.471 RPM ratio (pull-down/input)
- GATGATTGTTCTCCCAGCTGATGAATTTCGTCAATCGAGTAAACAAATTTTCCTAATCTTTCTGTTCAAGCGCCATCTAC — higher, 0.411 RPM ratio (pull-down/input)
- GATGATTGTTCTCCCAGCTGATGAATTATTAGCTTCGAGTAAACAAATTTTCCTAATCTTTCTGTTCAAGCGCCATCTAC — higher, 0.671 RPM ratio (pull-down/input)
- GATGATTGTTCTCCCAGCTGATGAATTATTCCGATCGAGTAAACAAATTTTCCTAATCTTTCTGTTCAAGCGCCATCTAC — lower, 0.214 RPM ratio (pull-down/input)
- GATGATTGTTCTCCCAGCTGATGAATTTCATCTGTCGAGTAAACAAATTTTCCTAATCTTTCTGTTCAAGCGCCATCTAC — higher, 0.411 RPM ratio (pull-down/input)
- GATGATTGTTCTCCCAGCTGATGAATTGTGGCTGTCGAGTAAACAAATTTTCCTAATCTTTCTGTTCAAGCGCCATCTAC — higher, 1.13 RPM ratio (pull-down/input)
- GATGATTGTTCTCCCAGCTGATGAATTATCATCGTCGAGTAAACAAATTTTCCTAATCTTTCTGTTCAAGCGCCATCTAC — higher, 0.418 RPM ratio (pull-down/input)
- GATGATTGTTCTCCCAGCTGATGAATTCCAGTAATCGAGTAAACAAATTTTCCTAATCTTTCTGTTCAAGCGCCATCTAC — higher, 0.477 RPM ratio (pull-down/input)
- GATGATTGTTCTCCCAGCTGATGAATTTGTTGCTTCGAGTAAACAAATTTTCCTAATCTTTCTGTTCAAGCGCCATCTAC — higher, 6.86 RPM ratio (pull-down/input)
- GATGATTGTTCTCCCAGCTGATGAATTTGCTTTTTCGAGTAAACAAATTTTCCTAATCTTTCTGTTCAAGCGCCATCTAC — higher, 5.38 RPM ratio (pull-down/input)
- GATGATTGTTCTCCCAGCTGATGAATTTGCTGTTTCGAGTAAACAAATTTTCCTAATCTTTCTGTTCAAGCGCCATCTAC — higher, 6.28 RPM ratio (pull-down/input)
- GATGATTGTTCTCCCAGCTGATGAATTGCTGTTTTCGAGTAAACAAATTTTCCTAATCTTTCTGTTCAAGCGCCATCTAC — higher, 2.65 RPM ratio (pull-down/input)
- GATGATTGTTCTCCCAGCTGATGAATTGCTATTTTCGAGTAAACAAATTTTCCTAATCTTTCTGTTCAAGCGCCATCTAC — higher, 1.47 RPM ratio (pull-down/input)
- GATGATTGTTCTCCCAGCTGATGAATTTTGCTATTCGAGTAAACAAATTTTCCTAATCTTTCTGTTCAAGCGCCATCTAC — higher, 5.16 RPM ratio (pull-down/input)
- GATGATTGTTCTCCCAGCTGATGAATTTGCTGCTTCGAGTAAACAAATTTTCCTAATCTTTCTGTTCAAGCGCCATCTAC — higher, 3.05 RPM ratio (pull-down/input)
- GATGATTGTTCTCCCAGCTGATGAATTTGCTTGTTCGAGTAAACAAATTTTCCTAATCTTTCTGTTCAAGCGCCATCTAC — higher, 6.99 RPM ratio (pull-down/input)
- GATGATTGTTCTCCCAGCTGATGAATTTTTGCTTTCGAGTAAACAAATTTTCCTAATCTTTCTGTTCAAGCGCCATCTAC — higher, 0.978 RPM ratio (pull-down/input)
- GATGATTGTTCTCCCAGCTGATGAATTTTGCTGTTCGAGTAAACAAATTTTCCTAATCTTTCTGTTCAAGCGCCATCTAC — higher, 5.2 RPM ratio (pull-down/input)
- GATGATTGTTCTCCCAGCTGATGAATTTGCTATTTCGAGTAAACAAATTTTCCTAATCTTTCTGTTCAAGCGCCATCTAC — higher, 5.54 RPM ratio (pull-down/input)
- GATGATTGTTCTCCCAGCTGATGAATTCTTTGCTTCGAGTAAACAAATTTTCCTAATCTTTCTGTTCAAGCGCCATCTAC — higher, 0.407 RPM ratio (pull-down/input)
